IP6K1 inhibitor: inhibitors of human IP6K1. Q92551. IP6K1 kinase, ADP-Glo luminescence, 2 h; active compounds read low. activity change, % (series mostly up to about 58 µM). hit rate 0.81% among 140,000. AID 1645851; in the data active means activity change below about -25%
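ADP-Glo luminescence measures ADP made by human IP6K1 during a 2 h RT reaction with ATP/IP6 (mix at 1.3 mM/130 uM); top library doses 57.5 and 19.1 uM final.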
HEK293 viab: counter-screen for SNCA expression inhibitors: cell viability | AID 1671193 | HEK-293-SNCA-luc viability, GF-AFC fluorescence, 24 h | Potency, µM (series often up to 57.1 µM), for inactives: at the highest dose activity change, negative = cytotoxicity, hits mostly cytotoxic | hit rate 0.12% among 150,000;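 further: potency means the concentration at half of the fitted maximal effect; 0% = DMSO-treated cells and -100% = medium-only wells without cells; nearly all actives have a fitted effect of over 30% in size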
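Cytotoxicity counterscreen: after 24 h compound treatment of genome-edited SNCA-luciferase HEK-293 cells, live-cell protease substrate GF-AFC read by fluorescence after 30 min; activity scaled between DMSO (0%) and medium-only (-100%), curves Hill-fitted.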
SNCA expr inh: reduces expression of the alpha-synuclein gene; Potency, µM (series often up to 57.2 µM), inactives show at the highest dose activity change, negative = inhibition, usual class: inhibitors; HEK-293 SNCA-luciferase knock-in, luminescence, 24 h; AID 1671194; hit rate 0.17% among 140,000;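 further: potency means the concentration at half of the fitted maximal effect; plate controls were DMSO cells for no effect and cell-free wells for full effect; nearly all actives have a fitted effect of over 45% in size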
NIH3T3 tox: cytotoxic compounds in NIH 3T3 cells. NIH 3T3 viability, CellTiter-Glo ATP luminescence, 48-72 h. Potency, µM (titrated, usually from 96.7 µM), for the others: top-dose activity change, negative = cytotoxicity, hits mostly inhibitors. hit rate 4.3% among 94,000. AID 1345082; further: potency means the concentration at half of the fitted maximal effect; nearly all actives have a fitted effect of over 55% in size
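Cells were seeded at 400 per well, treated with pin-transferred compound, and kept 48 or 72 hr at 37 °C before CellTiter-Glo addition and luminescence imaging of cellular ATP.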
FLuc inh: blocks purified firefly luciferase enzyme activity; P08659; purified P. pyralis luciferase, luminescence, biochemical; Potency, µM (top dose mostly 115 µM), actives largely listed as inhibitors; hit rate 2.5% among 76,000; further: potency means the concentration at half of the fitted maximal effect; nearly all actives have a fitted effect of over 65% in size
Target sequence (P08659 whole entry, looked up): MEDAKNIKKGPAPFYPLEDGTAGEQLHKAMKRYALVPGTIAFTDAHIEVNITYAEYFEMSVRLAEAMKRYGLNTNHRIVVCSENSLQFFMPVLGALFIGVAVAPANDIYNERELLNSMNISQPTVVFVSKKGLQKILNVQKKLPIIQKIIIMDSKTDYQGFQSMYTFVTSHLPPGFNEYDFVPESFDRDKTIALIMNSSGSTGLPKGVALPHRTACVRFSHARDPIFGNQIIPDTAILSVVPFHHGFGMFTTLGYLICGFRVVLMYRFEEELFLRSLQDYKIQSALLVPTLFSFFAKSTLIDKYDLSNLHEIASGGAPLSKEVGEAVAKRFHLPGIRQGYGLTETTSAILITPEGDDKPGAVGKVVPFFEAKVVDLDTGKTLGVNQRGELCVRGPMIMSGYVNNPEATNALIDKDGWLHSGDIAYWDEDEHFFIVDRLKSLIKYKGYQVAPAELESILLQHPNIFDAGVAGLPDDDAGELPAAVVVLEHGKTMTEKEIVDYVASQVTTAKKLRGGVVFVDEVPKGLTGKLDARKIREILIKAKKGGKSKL
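FLuc 10nM, D-luciferin 10uM, ATP 10uM, Mg acetate 10mM, Tris acetate pH 7.5, Tween/BSA; cpd qHTS; enzyme added last; CCD luminescence.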
HEK293 tox: HEK 293 cell cytotoxicity; HEK 293 viability, ATP luminescence (CellTiter-Glo), 48-72 h; Potency, µM (top dose mostly 115 µM), for the others: top-dose activity change, negative = cytotoxicity, usual class: inhibitors; hit rate 6.6% among 94,000; AID 1345083; further: potency means the concentration at half of the fitted maximal effect; nearly all actives have a fitted effect of over 60% in size
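CellTiter-Glo luminescence (cellular ATP) was read after 48 or 72 hr of compound exposure at 37 degree Celsius. Cells were HEK 293 plated at 250 cells/well.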
* marks the source's active call; other numbers are inactive results; i = inactive; ? = inconclusive; · = no result shown; [ ] = remark or other dose. Most compounds without a hit are left out; they make up all but 7.3% or so of the library. Unless noted, the call rests on the fitted dose curve; in most records, active means well fitted curve in the direction sought with a large enough effect; inconclusive means small, poorly fitted or top-dose-only effect, or another doubt; inactive means no such curve, though single readings can be large; an effect the other way counts as inactive or inconclusive. Unless noted, on the % scale 0 is the no-effect control and ±100 the full control effect.

SMILES | IP6K1 inhibitor | HEK293 viab | SNCA expr inh | NIH3T3 tox | FLuc inh | HEK293 tox
CC(C)CNC(=O)C1CCN(C(=O)c2ccc(-c3cccs3)cc2)CC1 | -12 | · | · | ? | · | ?
c1cncc(-c2cc(-c3cccc4cc[nH]c34)cn3cncc23)c1 | -15 | -8%[87.6 µM] | -11%[87.6 µM] | ? | i | ?
O=C(c1ccccc1)N1CCN(C(=O)c2nnn3c2COC(c2ccc(Cl)cc2)C3)CC1 (centres undefined) | 4 | -4% | 12% | -8% | i | ?
CCOC(=O)[C@H]1C[C@]2(CCCCN(CCOC)C2=O)N(C(=O)c2ccco2)[C@H]1c1ccco1 | -2 | · | · | ? | · | ?
COc1ccccc1CNC(=O)C1CCCN1Cc1cccc(-c2ccc(C)c(Cl)c2)c1 (centres undefined) | 18 | · | · | 40µM* | · | 40µM*
CCOC(=O)C1CCN(C(=O)c2cn3ccnc(-c4ccc(OC)cc4)c3n2)CC1 | 22 | 5% | 2% | ? | i | 79µM*
O=C1c2ccccc2C(=O)c2c(NCCc3ccc(O)cc3)ccc(NCCc3ccc(O)cc3)c21 | · | 28µM* | ? | · | · | ·
COc1cccc(-c2cc(C(=O)Nc3ccc(Br)c(C)c3)[nH]n2)c1 | 5 | -2% | -4% | · | · | ·
CCC(=O)Nc1ccc(-c2c(-c3ccc(C)cc3)nn(-c3ccc(F)cc3)c2OC(C)=O)cc1 | -8 | -7% | 2% | 28µM* | i | 45µM*
Cc1nc([C@H]2CCN(Cc3ccc(F)cc3F)C[C@H]2NC(=O)CN(C)C)n[nH]1 | 11 | -7%[12.5 µM] | 24% | 2% | i | 0%
COc1cccc(C(O)CNC(=O)C2CCN(C(=O)C3CCC3)CC2)c1 (centres undefined) | 14 | 0% | 5% | -2% | i | -3%
Cn1nc(C(=O)N2CCC3(CC2)N=C(c2cccc(Br)c2)NO3)c2ccccc21 | -12 | 0% | -4% | ? | i | 45µM*
CN1CCCCCC(O)c2cc(C(=O)N3CCN(Cc4ccccc4)CC3)ccc21 (centres undefined) | 3 | 12% | -20% | ? | i | 56µM*
O=C(Nc1ccccc1F)N1CC(Oc2ccccc2-c2nc(-c3cnccn3)no2)C1 | 22 | -26% | 20% | ? | · | -9%
COc1cccc(S(=O)(=O)N2CCC3(C2)C(=O)Nc2ccccc23)c1 (centres undefined) | -11 | -5% | 7% | -16% | · | -27%
COc1ccc(NC(=O)O[C@@H]2C=C[C@H](c3c(C)nn(-c4ccc(F)cc4)c3C)C2)cc1 | 0 | -11%[87.6 µM] | -2%[87.6 µM] | ? | ? | ?
Cc1ccc(Nc2ccnc(N3CCC(C(=O)NCC(F)F)CC3)n2)cc1 | -16 | 7%[12.5 µM] | 41% | ? | · | ?
Cc1ccc(NC(=O)N2CCc3c(C(=O)NCc4ccncc4)cccc32)cc1 | -8 | -6% | ? | -26% | 0.56µM* | 32µM*
O=C(Nc1cccc(Cl)c1)C1CCCCN1Cc1ccc(-c2cccs2)cc1 (centres undefined) | -13 | -6%[12.5 µM] | 7% | ? | · | 28µM*
CC(C)NC(=O)c1cc(-c2cccc(C(F)(F)F)c2)c2cccn2n1 | -7 | -13% | -24% | ? | · | 35µM*
Cc1cc(S(=O)(=O)N2CCC(c3noc(COc4ccc(F)cc4)n3)CC2)ccc1F | 11 | -17% | -1% | 35µM* | i | 25µM*
CC1=C[C@@H](CNC(=O)c2ccccc2)[C@H](C(C)C)C[C@H]1Cc1nc2ccc(C)cc2[nH]1 | 3 | ? | ? | ? | i | 50µM*
CC(=O)c1cccc(NC(=O)c2oc3c(c2C)-c2nn(Cc4ccc(Cl)cc4)cc2CC3)c1 | -12 | -3% | -1% | · | · | ·
COc1ccc(CC(=O)N2CC(=O)N(CCCc3ccccc3)CC(O)C2)cc1 (centres undefined) | -1 | · | · | -15% | · | ?
CC1=C[C@@H](CC#N)[C@H](C(C)C)C[C@H]1CC(=O)NC1CC1 | 6 | -10%[87.6 µM] | 11%[87.6 µM] | -8%[174 µM] | i | i
SMILES | IP6K1 inhibitor | HEK293 viab | SNCA expr inh | NIH3T3 tox | FLuc inh | HEK293 tox
COCCOCc1nc(C2CCCCN2S(=O)(=O)Cc2ccccc2)no1 (centres undefined) | -17 | 3% | -5% | -21% | · | -3%
CCCNC(=O)N1CCC(Cc2ccc(CCNC(C)=O)cc2)CC1 | 18 | -6% | -1% | ? | · | 45µM*
Oc1ccccc1CN1CCOC[C@H]1c1ncc(-c2ccc(F)cc2F)[nH]1 | 3 | -2%[87.6 µM] | 4%[87.6 µM] | ? | i | 79µM*
CCOC(=O)CSc1nc(-c2ccc(F)cc2)cc(C(F)(F)F)c1C#N | -2 | -3% | -11% | · | · | ·
O=C(Cc1cccc(Cl)c1)NC1CCN(Cc2cccc(-c3cccs3)c2)CC1 | -5 | -5%[12.5 µM] | -12% | 11µM* | · | 22µM*
Cc1ccc(Nc2ccnc(N3CCC(NC(=O)c4ccc(Cl)cc4)CC3)n2)cc1 | -9 | -26% | ? | 32µM* | · | 22µM*
O=C(NCCc1ccccc1)C1CCCCN1Cc1ccc(-c2cccs2)cc1 (centres undefined) | -9 | 0%[12.5 µM] | ? | 45µM* | · | ?
c1cc(-c2cc(-c3ccncc3)c3cncn3c2)cc(N2CCOCC2)c1 | 5 | -12%[87.6 µM] | ? | 22µM* | i | ?
COCCOc1ncccc1-c1noc([C@@H]2CCCN2Cc2ccc(OC)cc2)n1 | 4 | -15%[87.6 µM] | -25%[87.6 µM] | -15%[174 µM] | i | 100µM*
O[C@@H]1CCN(Cc2nc(C3(O)CCN(CC4CCCCC4)CC3)cs2)C1 | -2 | -6%[87.6 µM] | -11%[87.6 µM] | -7%[174 µM] | i | -16%[172 µM]
O=C(c1cccc(Cl)c1)N1CCN(C(=O)c2nc3cccnc3n(Cc3ccccc3)c2=O)CC1 | -4 | -13%[12.5 µM] | 4% | ? | · | ?
COc1ccc(-c2cn3c(n2)sc2cc(C(=O)NCCCN4CCCCC4)ccc23)cc1 | -9 | ? | -5% | · | · | ·
Cc1ccccc1N(C)C1CN(Cc2ccccc2)C1 | 2 | 6%[87.6 µM] | 5%[87.6 µM] | 89µM* | i | ?
Cn1c(Oc2cccc(Cl)c2)nc2c1c(=O)n(Cc1ccccc1Cl)c(=O)n2C | 33 | -1% | -21% | · | · | ·

Screens (PubChem BioAssay)
